Data as given in PubChem BioAssay (NCATS).
Records with an inconclusive call do not appear. A number with no mark means an inactive call. Activity calls are given as the source filed them. Calls come from the whole dose curve; as a rule, active = well fitted inhibition curve with a large enough effect in the signal ratio, with a control signal flat (not every such curve was filed as active); inconclusive = small, poorly fitted or top-dose-only effect, or effect the other way, or a change in a side signal; inactive = no such curve, though single readings can be large or run the other way; the % refers to the signal ratio.

Molecular target: Peroxisome proliferator-activated receptor delta (Homo sapiens) (UniProt Q03181)
Sequence (Q03181 whole entry, looked up): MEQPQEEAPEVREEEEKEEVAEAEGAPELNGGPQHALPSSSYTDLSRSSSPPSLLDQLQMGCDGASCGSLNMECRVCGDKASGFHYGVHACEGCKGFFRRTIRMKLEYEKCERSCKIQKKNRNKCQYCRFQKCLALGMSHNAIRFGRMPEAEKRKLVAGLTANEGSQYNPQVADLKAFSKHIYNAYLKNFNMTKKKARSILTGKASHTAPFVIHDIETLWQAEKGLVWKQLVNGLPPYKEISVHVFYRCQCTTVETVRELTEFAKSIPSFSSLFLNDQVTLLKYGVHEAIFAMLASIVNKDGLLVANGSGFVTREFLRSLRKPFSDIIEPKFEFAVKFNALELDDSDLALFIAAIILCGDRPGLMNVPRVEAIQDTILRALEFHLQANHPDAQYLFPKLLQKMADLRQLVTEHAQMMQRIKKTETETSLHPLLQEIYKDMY
Assay: qHTS assay for small molecule antagonists of peroxisome proliferator-activated receptor delta signaling (AID 588535)
Conditions: HEK293T PPARd-UAS-bla, beta-lactamase FRET ratio, 18 h; series mostly up to 76.7 µM; activity change, negative = inhibition: at the top concentration
Excerpt: NIH Chemical Genomics Center [NCGC] U.S. Environmental Protection Agency [EPA] National Institutes of Environmental Health Sciences [NIEHS] National Toxicology Program [NTP] NCGC Assay Overview The Peroxisome proliferator-activated receptors (PPARs) are lipid-activated transcription factors of the nuclear receptor superfamily with three distinct subtypes namely PPAR alpha, PPAR delta (also called PPAR beta) and PPAR gamma. All these subtypes heterodimerizes with Retinoid X receptor (RXR) and have different physiological functions. […] This role of PPAR delta implicates the potential use of its ligands in the treatment of metabolic disorders.
NCGC Assay Protocol Summary Using a beta-lactamase reporter-gene under control Peroxisome Proliferator-Activated Receptor delta (PPAR-delta) response element, a cell-based assay [GeneBLAzer (PPAR-delta-UAS-bla assay developed by Invitrogen] was used to measure PPAR-delta ligands signaling. GeneBLAzer PPAR-delta-UAS-bla HEK293T cells were used with assay medium containing 2% charcoal/dextran FBS. The assay was performed in clear bottom black Greiner 1536-well plates. Library compounds were measured for their ability to inhibit the reporter gene activity. Compounds were screened in a titration series in 1536-well format. The fluorescence intensity (405 nm excitation, 460/530 nm emission) was measured using an EnVision plate reader. […] Concentration-response titration points for each compound were fitted to the Hill equation yielding concentrations of half-maximal inhibition (IC50) and maximal response (efficacy) values. qHTS protocol for PPAR-delta beta-lactamase assay in antagonist mode [Step] [Parameter] [Value] [Description] 1. Reagent; 5 uL; 4000 cells/well 2. Incubation; 37 C for 5 hrs 3. Compounds; 23 nL; 0.59 nM to 92 uM 4. […] Incubation; 37 C for 18 hrs 7. Detection reagent; 1 uL of CCF4-dye 8. Incubation; RT for 2 hrs 9. Detection; Fluorescence; Envision plate reader

Structure (SMILES)	activity change, negative = inhibition	outcome
CCCCC(CC)COS(=O)(=O)O (configuration not stated)	5.4%	–
N[C@@H](Cc1cc(I)c(Oc2ccc(O)c(I)c2)c(I)c1)C(=O)O	24.3%	–
COC(=O)c1ccccc1O	–	inactive
Cc1ncc[nH]1	-14.5%	–
C/C=C/C=C/C(=O)O	-32.5%	–
CCCCO	-24.3%	–
OB(O)O	21.6%	–
CC(C)CCCCCCc1ccc(O)cc1	-19.4%	–
CCCCC	-14.1%	–
CO[C@@H]1[C@H](OC(=O)/C=C/C=C/C=C/C=C/C(=O)O)CC[C@]2(CO2)[C@H]1[C@@]1(C)O[C@@H]1CC=C(C)C	5.36%	–
CO	-5.88%	–
CC(C)[C@@H]1CC[C@@H](C)C[C@H]1O	5.66%	–
Cc1ccc(S(=O)(=O)O)cc1C	-20.1%	–
NCCO/C=C/[C@H](N)C(=O)O	10.5%	–
C=CC(C)(O)CC/C=C(\C)CCC=C(C)C (configuration not stated)	7.24%	–
Nc1ncnc2c1ncn2[C@H]1CC[C@@H](CO)O1	–	inactive

Structure (SMILES)	activity change, negative = inhibition	outcome
OC[C@H]1O[C@@](CO)(O[C@H]2O[C@H](CO)[C@@H](O)[C@H](O)[C@H]2O)[C@@H](O)[C@@H]1O	3.61%	–
CN(CCO)CC(O)Cn1cnc2c1c(=O)n(C)c(=O)n2C (configuration not stated) (tested in a mixture with another compound)	10%	–
c1ccc2ccccc2c1	–	inactive
CC(C)O	-7.67%	–
CCCCCCCCCCCCCCCCCC(=O)OC[C@@H](O)[C@H]1OC[C@H](O)[C@H]1O	26.1%	–
Nc1nccs1	-24.3%	–
CC1=CCC2CC1C2(C)C (configuration not stated)	-5.49%	–
Oc1cccc(O)c1O	-22.6%	–
Cc1ccc(S(=O)(=O)NCl)cc1	-3.35%	–
Nc1ccc(N=Nc2ccccc2)c(N)n1	–	inactive
[O-][N+](=Nc1ccccc1)c1ccccc1	-2.16%	–
NCCN	-0.492%	–
CC1=CC(=O)NS(=O)(=O)O1	–	inactive
OCl	-13.7%	–
OCC(O)CO	-6.05%	–
C[Si](C)(C)O[Si](C)(C)C	3.13%	–
